Bioassay records as filed in PubChem.
HepG2 viability: counter-screen for TGF-b inhibitors: cytotoxicity in HepG2 cells | HepG2 CAGA-GFP viability, ATP luminescence, 18 h | actives 0.76% (n = 410,000) | Potency, µM (doses to about 46.1 µM), for the others: top-dose activity change, negative = cytotoxicity, usual class: cytotoxic
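HepG2 CAGA-GFP cells (1000/well, DMEM with 1% FBS) received compound, then TGF-beta at 500 pg/mL final, and were incubated 18 hours at 37 degrees C. Viability was read by CellTiter-Glo luminescence. Media-only wells were set as complete cell-killing and DMSO as no toxicity.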
ATXN2 expr inh: reduces ATXN2 reporter expression in HEK-293 cells. HEK-293 ATXN2-luciferase reporter, luminescence, 24 h. Potency, µM (doses to about 57 µM), inactives show at the top dose activity change, negative = inhibition, hits mostly inhibitors. actives 0.72% (n = 360,000); also: % is scaled to controls: 0 for no effect and ±100 for the full control effect; nearly all actives have a fitted effect of over 55% in size
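qHTS (up to 57 uM final) was run with 24 h compound exposure of reporter cells at 37 °C. Each well was multiplexed: SteadyGlo luminescence measured ATXN2-luciferase expression after a fluorogenic Gly-Phe-AFC viability readout (25 uM final).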
TGFb SMAD3 inh: blocks TGF-b signaling | HepG2 CAGA-GFP TGF-b/SMAD3 reporter, GFP fluorescence, 18 h; TGF-beta stimulated, 500 pg/mL final | actives 1.2% (n = 410,000) | Potency, µM (highest dose often 46.1 µM), for the others: at the highest dose activity, negative = inhibition, usual class: inhibitors | AID 588855; also: % is scaled to controls: 0 for no effect and ±100 for the full control effect; nearly all actives have a fitted effect of over 65% in size
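Read-out: total well GFP (ex488/em500-530) summed from mean per-cell fluorescence. Cells: HEPG2 CAGA-GFP, 1% FBS DMEM, 18 h at 37 degrees C with 500 pg/mL final TGF-beta. Unstimulated wells served as the full-inhibition control; stimulated DMSO wells = 0%.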
DT40 TDP1 CPT: growth inhibition of DT40 Tdp1-/-;hTDP1 cells with camptothecin (screen for TDP1 inhibitors); chicken DT40 Tdp1-/-;hTDP1 cells + 20 nM CPT, ATP luminescence, 48 h; Potency, µM (series often up to 46.2 µM), for inactives: at the top dose activity change, negative = growth inhibition, actives largely listed as inhibitors; actives 12% (n = 420,000); AID 686979; also: % is scaled to controls: 0 for no effect and ±100 for the full control effect; nearly all actives have a fitted effect of over 55% in size
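Chicken DT40 Tdp1-/- cells stably complemented with human TDP1 were seeded at 400 cells/well in medium containing 20 nM camptothecin, exposed to pin-transferred compounds, and grown at 37 °C for at least 48 hr. Viability was read as ATP luminescence.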
S2 tox: cell viability loss in ATXN counter-screen; AID 651635; S2 cells (HEK-293 line with an ATXN2-luciferase reporter) viability, CellTiter-Fluor protease fluorescence, 24 h; actives 0.49% (n = 400,000); Potency, µM (doses to about 56.7 µM), hits mostly cytotoxic; also: nearly all actives have a fitted effect of over 40% in size
TDP1 cell noCPT: qHTS for Inhibitors of human tyrosyl-DNA phosphodiesterase 1 (TDP1): qHTS in cells in absence of CPT | DT40 Tdp1-/- hTDP1 cells, no CPT, ATP luminescence, 48 h | Potency, µM (series often up to 46.2 µM), without a hit: top-dose activity change, negative = growth inhibition, actives largely listed as inhibitors | actives 15% (n = 420,000); also: % is scaled to controls: 0 for no effect and ±100 for the full control effect; nearly all actives have a fitted effect of over 55% in size
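Readout: luminescence from CellTiter-Glo after 30 min in the dark at RT. Cells: DT40 Tdp1-/- with stable hTDP1, 400/well. Exposure: compounds alone, ≥48 hr, 37 °C.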
Starred values were filed as active, the others as inactive; i = inactive; ? = inconclusive; . = no result given; [ ] = dose if it differs, or a comment. This is a sample that favours compounds with a hit; in the whole collection about 17% have one here. Calls follow the shape of the dose curve; as a rule, active = well fitted curve in the direction sought with a large enough effect; inconclusive = small, poorly fitted or top-dose-only effect, or another doubt; inactive = no such curve, though single readings can be large; an effect the other way counts as inactive or inconclusive. Potency is read from the fitted curve at half-maximal effect.

SMILES | HepG2 viability | ATXN2 expr inh | TGFb SMAD3 inh | DT40 TDP1 CPT | S2 tox | TDP1 cell noCPT
CNC(=S)N1C2CCCC1CC(NC(=O)c1ccc(F)cc1)C2 (configuration not stated) | -38.1% | . | 1.8% | 1.2% | i | -2.9%
C[C@@H](c1ccccc1)N1C[C@H](COCc2ccccc2)Oc2cc(N3CCC[C@H]3CO)ccc2S1(=O)=O | . | -11.1% | . | ? | ? | ?
O=C(N/N=C/c1ccc2cccnc2c1)c1nc2ccccc2c(=O)[nH]1 | 1.9% | 5.3% | -2.5% | -25.7% | i | -21.3%
CSc1ncccc1C(=O)Nc1ccc2nc(C)sc2c1 | -4.1% | 10.9% | -17.8% | -23.2% | i | -2.5%
CCCCn1nnnc1C(CC)N1CCN(C/C=C/c2ccccc2)CC1 (configuration not stated) | -35.0% | -13.8% | -33.3% | ? | i | ?
Cc1cc(C)n(-c2ccc(C(=O)N3CCN(c4ccccn4)CC3)cc2)n1 | 1.0% | 4.5% | -0.1% | -26.3% | i | -10.0%
Cc1ccccc1NC(=O)COC(=O)c1ccccc1OCC(=O)Nc1ccc(Br)cc1 | 1.6% | . | 8.3% | -4.2% | . | 4.6%
COc1ccc(C2=NN(C(=O)CN3CCCC3)C(c3ccc(OC)cc3)C2)cc1 (configuration not stated) | -12.3% | -1.7% | -0.5% | -12.6% | i | -28.7%
C/C=C(\C)C(=O)OC(C)(C)[C@@H]1Cc2cc3ccc(=O)oc3cc2O1 | -32.1% | -23.3% | 6.31µM* | ? | i | ?
CC(=O)N1c2ccc(S(=O)(=O)N3CCCC(C(=O)N4CCC(C)CC4)C3)cc2CC1C (configuration not stated) | -18.1% | -25.5% | -23.1% | 20.6µM* | i | 16.4µM*
COc1cc(CCC(=O)Nc2ccc(Br)c(C(F)(F)F)c2)cc(OC)c1OC | -46.7% | -15.6% | 15.8µM* | 18.4µM* | i | 20.6µM*
Cn1ncc(N=Cc2c(O)ccc3ccccc23)c1C(=O)N1CCOCC1 | -11.7% | 2.8% | -1.6% | 0.6% | i | -19.9%
CCc1ccc2c(c1)C(c1ccc(N3CCOCC3)cc1)=NNC(c1ccncc1)=N2 | -6.8% | -7.3%[11.3 µM] | -7.9% | -14.9% | i | -2.1%
COc1cc(-c2cc(NC=O)c3ncc(-c4cccc(C(=O)N(C)C)c4)n3c2)cc(OC)c1OC | -40.0% | -24.0% | 22.1% | ? | i | 14.6µM*
O=C(N/N=C/c1sc(N2CCOCC2)nc1-c1ccccc1)c1ccccc1O | -38.7% | ? | ? | -28.8% | i | ?
COc1ccccc1NC(=O)C1=C(C)Nc2nc(-c3ccco3)nn2C1c1ccccc1F (configuration not stated) | 1.8% | -2.0% | 30.2% | 16.4µM* | ? | ?
COc1ccccc1CN(C)C(=O)c1cc(S(=O)(=O)N2CCCCCC2)ccc1OC | -15.0% | . | -6.6% | ? | i | ?
CCN(CC)CCNc1nc2c(c(=O)[nH]c(=O)n2C)n1CC(O)COc1ccc(Cl)cc1Cl (configuration not stated) | -10.9% | -7.1% | -15.0% | -7.3% | ? | -17.6%
N#Cc1ccccc1OCC(=O)Nc1cccc(S(=O)(=O)N2CCCCCC2)c1 | -22.0% | ? | -9.3% | ? | ? | 20.6µM*
CCOC(=O)c1nn(-c2ccc(OCC)cc2)c2nc(-c3ccco3)c(C#N)c(=O)n12 | -0.5% | -19.1% | -0.9% | ? | i | 23.1µM*
CCCN(CCC)C(=O)c1nn(C)c2c1CSc1ccccc1-2 | -29.9% | . | ? | 18.4µM* | . | ?
N#C/C(=C/c1ccc(Cl)cc1)c1nc(-c2ccc(Br)cc2)cs1 | -4.7% | 9.9% | -4.0% | 1.6% | i | -21.1%
CCOP(=O)(OCC)C(Nc1ccccc1)c1ccc2c(c1)OCO2 (configuration not stated) | 11.2% | . | -9.9% | 13µM* | ? | ?
CCC(C(=O)NCc1ccco1)N(C(=O)CNS(=O)(=O)c1ccccc1)c1ccccc1C (configuration not stated) | 1.5% | 3.6% | 5.3% | 11.6% | i | -17.4%
COc1ccccc1N1CCN(S(=O)(=O)CCNC(=O)c2cc(=O)c3ccccc3o2)CC1 | -1.9% | -22.8% | -27.8% | ? | i | 25.9µM*
SMILES | HepG2 viability | ATXN2 expr inh | TGFb SMAD3 inh | DT40 TDP1 CPT | S2 tox | TDP1 cell noCPT
CC(C)Oc1ccc(CN2CCC2(C)C(=O)Nc2cccc3cccnc23)cc1 (configuration not stated) | -31.9% | -7.5% | -4.4% | 18.4µM* | i | ?
COc1cc2cc3c4c(cc(OC)c(OC)c4c2cc1OC)CCN3C | . | . | . | 10.6µM* | . | 11.9µM*
O=C(COC(=O)c1ccc(Cl)c(S(=O)(=O)NCc2ccccc2)c1)NC1CC1 | 3.1% | 0.1% | ? | -16.4% | i | 2.0%
Cc1ccc(CNC(=O)C2(C)CCN2C(=O)Cc2ccc(-c3ccccc3)cc2)cc1 (configuration not stated) | -17.3% | ? | -0.3% | ? | ? | 23.1µM*
CC1=CC(=O)C=C(C)C1=NOS(=O)(=O)c1ccccc1 | -111.7% | ? | ? | 1.3µM* | ? | 2.06µM*
Cc1ccc(Cl)cc1N1CCN(C(=O)C2CCN(S(=O)(=O)Cc3ccccc3)CC2)CC1 | -20.0% | -5.3% | -24.4% | 4.11µM* | i | 13µM*
CCOCCc1c(O)nc(SCCOc2ccc(C)c(C)c2)[nH]c1=O | 2.2% | -6.1% | 19.9% | 1.5% | i | -9.5%
C[C@@H]1CCCCCCCCC(=O)OCCN[C@H](C)CCCCCCCCC(=O)OCCN[C@H](C)CCCCCCCCC(=O)OCCN1 | -63.8% | ? | 15.8µM* | 13µM* | 20µM* | 20.6µM*
CSc1ccc(/C=N/NC(=O)c2ccc(C)c(C)c2)cc1 | 10.3% | 10.4% | -3.5% | ? | i | 23.1µM*
CCN(CC(=O)Nc1ccc(C(C)=O)cc1)CC(=O)Nc1cccc(OC)c1 | -1.6% | 15.9% | -5.4% | -22.1% | i | -17.7%
CCOC(=O)c1c(Nc2cc(C)cc(C)c2)nnc(-c2ccccc2)c1-c1ccccc1 | -7.7% | -15.4% | -14.4% | 11.6µM* | i | 14.6µM*
